A short description of assay [1]: Cell Proliferation Assay against the HBL1 Cell Line (AID 651646).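 Also: cells exposed to compound for 48 h before reading.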 The settings on record: HBL1 DLBCL cells; at 46.1 µM (top of the series). Summed up:
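After a 48 h incubation of 500 HBL1 cells/well in phenol red-free RPMI plus 5% FBS, relative luciferase units from CellTiter-Glo gave percent activity against DMSO and 9.2 uM bortezomib (final) controls.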

Assay [2] in a line: Cell Proliferation Assay against the TMD8 Cell Line (Caspase readout at 8 hrs) (AID 651713). Also: potency is read from the fitted curve at half-maximal effect. The settings on record: TMD8 lymphoma cells, caspase activation luminescence. The method, boiled down: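 Apoptosis readout: caspase 3/7 luminescence (Caspase-Glo), 15 min RT. Cells: TMD8, 500/well, RPMI + 5% FBS, no phenol red. Exposure 8 h, 37C. % activity vs DMSO = 0, bortezomib 9.2 uM final = 100.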

The target in assay [3] is Tyrosine-protein kinase Yes (Homo sapiens) (UniProt P07947). The assay is described as follows: qHTS for small molecule inhibitors of Yes1 kinase: Primary Screen (AID 686947).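 Also: plate controls were DMSO with enzyme for no effect and no-enzyme DMSO wells for full effect; nearly all actives have a fitted effect of over 60% in size.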 The method, boiled down:
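In this qHTS format, inhibition is expressed relative to DMSO controls with enzyme (maximum) and without enzyme (minimum). The 60 min room-temperature reaction uses 0.1 mM ATP, with ADP detected by luminescence.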
In general terms: In qHTS, concentration-response curves come from the screen itself.

Assay [4] is described as follows: qHTS for small molecule inhibitors of Yes1 kinase: Counter Assay (AID 686950).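 Also: no kinase present so only ADP-Glo detection of a fixed ADP amount is tested; luminescence from ADP-Glo reporting ADP in a fixed ATP and ADP mixture; 0% = DMSO wells with ATP plus ADP and -100% = ATP-only wells without ADP.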 The method, boiled down: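 Measuring interference with ADP-Glo, the assay ran 60 min at room temperature on an ATP/ADP mix lacking enzyme. Values were normalized to ATP-plus-ADP (maximum) and ATP-only (minimum) DMSO controls.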
Assay [5] in a line: qHTS Assay for Identifying Gametocytocidal Compounds (AID 743244). Also: potency is read from the fitted curve at half-maximal effect. The settings on record: P. falciparum 3D7 stage III-V gametocytes, alamarBlue, 72 h. Summed up:
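Viability read-out was resazurin reduction (alamarBlue, 24 h) measured at Ex 525/Em 598 nm. Beforehand, late-stage (III-V) 3D7 P. falciparum gametocytes at 20,000 cells/well were incubated with compound 72 h at 37C under 5% CO2.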

Assay [6] deals with Nuclear receptor subfamily 1 group I member 3 (Homo sapiens) (UniProt Q14994). The assay is described as follows: Primary qHTS for antagonist of constitutive androstane receptor (CAR) against the NCATS DSHEA and TCM libraries (AID 1794836). Summed up: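 HepG2 cells stably carrying hCAR and a CYP2B6 luciferase reporter (2,500 cells/well) attached for 5 h, then received compounds with 48 uM CITCO for 24 h at 37C. ONE-Glo luminescence read antagonism; CellTiter-Fluor (405/540 nm) gave viability.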

Assay [7] concerns the target Cytochrome P450 2C9 (Homo sapiens) (UniProt P11712). The assay is described as follows: qHTS for inhibitors of CYP2C9 against the NCATS DSHEA and TCM libraries (AID 1919973).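 Also: luminogenic pro-luciferin CYP2C9 substrate turned into luciferin with NADPH regeneration; % is scaled to controls: 0 for no effect and ±100 for the full control effect.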 The method, boiled down: (§1)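 Substances were tested against enzyme with a pro-luciferin substrate; minus-enzyme wells served as background. After NADPH-initiated oxidation (30-45 min, RT), light was generated with P450-Glo reagent.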

Assay [8] addresses Cytochrome P450 2C19 (Homo sapiens) (UniProt P33261). The assay is described as follows: qHTS for inhibitors of CYP2C19 against the NCATS DSHEA and TCM libraries (AID 1919974).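 Also: luminescence from luciferin released by CYP2C19 oxidation of a pro-luciferin substrate; % is scaled to controls: 0 for no effect and ±100 for the full control effect.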 Summed up:
as §1

A short description of assay [9]: KB-8-5-11 P-gp reporter qHTS against the NCATS DSHEA and TCM libraries (AID 1919977). Also: 0% is about no effect. Summed up:
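KB-8-5-11, 500 cells/well, DMEM/10% FBS without colchicine; 4 h attach; cpd titrations, 72 h, 37C/5% CO2; CellTiter-Glo, 30 min RT, luminescence.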

Assay [10] can be described thus: Dual reporter qHTS for agonist of Pregnane X Receptor (hPXR) against the NCATS DSHEA and TCM libraries: Fluorescence readout (AID 1920058). Also: 0% is about no effect. The method, boiled down:
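Fluorescence read-out for cell viability: CellTiter-Fluor, 1 h at 37 °C, Ex/Em 405/540 nm. This followed ~24 h treatment of hPXR-Luc HepG2 cells with substances in agonist mode.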

The target of assay [11] is Nuclear receptor subfamily 1 group I member 2 (Homo sapiens) (UniProt O75469). Nature of the assay: Dual reporter qHTS for agonist of Pregnane X Receptor (hPXR) against the NCATS DSHEA and TCM libraries: Luminescence readout (AID 1920059). Also: 0% is about no effect. The method, boiled down: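 hPXR-LucHepG2 cells in phenol red-free DMEM with 5% charcoal-stripped FBS, 2000 cells/well, attached 5 h, then exposed 24 h at 37C to compounds; rifampicin as positive agonist control (2.8 nM–92 uM). Luciferase luminescence read.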

A short description of assay [12]: Confirmatory qHTS for activators (rescue) of SARS-CoV-2 Cytopathic Effect (CPE) (AID 1508606; calls by dose curve; also: potency is read from the fitted curve at half-maximal effect; nearly all actives have a fitted effect of over 70% in size).
Assay [13] deals with Cytochrome P450 2C9 (Homo sapiens) (UniProt P11712). Nature of the assay: qHTS Assay for Inhibitors and Substrates of Cytochrome P450 2C9 (AID 883). Also: potency is read from the fitted curve at half-maximal effect; nearly all actives have a fitted effect of over 60% in size. The method, boiled down:
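Human CYP2C9 (10nM) hydroxylated Luciferin-H (100uM, at its KM) to luciferin in 25mM KPO4. Compound was preincubated 10 min at 37C, then NADPH regeneration started a 60 min reaction at 37C. Luminescence was read after detection reagent, normalized to 57uM sulphaphenazole.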

The target of assay [14] is DNA dC->dU-editing enzyme APOBEC-3G (Homo sapiens) (UniProt Q9HC16). Nature of the assay: qHTS for inhibitors of Vif-A3G interactions: Validation (AID 588379). Also: 0% is about no effect. Summed up: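 Yellow fluorescence (Ex 488, Em 500-530) of Vif-coexpressing HeLa A3G-eYFP cells, scanned by Acumen cytometer, reports blocked A3G degradation. Cells plated at 700/well overnight at 37 deg C before compound addition, then a further overnight compound incubation at 37 deg C.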

Assay [15] in a line: qHTS Assay for Identification of Small Molecule Antagonists for NFkB Signaling Pathway (AID 895; active = well fitted inhibition curve with a large enough effect in the signal ratio, with a control signal flat, not every such curve was filed as active; the % refers to the signal ratio; also: % is scaled to controls: 0 for no effect and ±100 for the full control effect). The method, boiled down:
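NFkB-bla ME-180 cervical carcinoma cells with beta-lactamase reporter under NFkB response element; compounds added, then TNF alpha at 10 pM final (EC50), 5 h at 37 C. LiveBLAzer substrate 2 h, room temperature; emission 460/530 nm at 405 nm excitation.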

Assay [16] deals with ATP-dependent 6-phosphofructokinase (Trypanosoma brucei brucei) (UniProt O15648). Nature of the assay: qHTS Assay to Find Inhibitors of T. brucei phosphofructokinase: hit validation (AID 492961).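 Also: luminescence reports ADP formed as PFK phosphorylates fructose-6-phosphate with ATP; % is scaled to controls: 0 for no effect and ±100 for the full control effect.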 Summed up: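 PFK 1.25 nM, F6P 0.5 mM, ATP 0.1 mM, MgCl2 5 mM, 0.1 M TEA pH 8.0, Tween20 0.01%, BSA 0.1%; 45 min RT. ADP-Glo two-step detection, luminescence. qHTS titration; curve fitting with curve-class categorization.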

Assay [17] is described as follows: S16 Schwann cell viability assay (CellTiter-Glo assay) (AID 624031).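 Also: native untransfected S16 rat Schwann cells; cellular ATP luminescence as a viability measure; plate controls were DMSO-treated cells for no effect and cell-free wells for full effect; nearly all actives have a fitted effect of over 70% in size.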 The method, boiled down:
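Parental S16 cells, 24 h compound, 37 °C. ATP-luminescence viability; DMSO = 0% activity, empty wells as reference; curves classified by fit quality and efficacy.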
A general note: In ATP-based viability assays light output follows the ATP content of the culture.

Assay [18] concerns the target D(1A) dopamine receptor (Homo sapiens) (UniProt P21728). Nature of the assay: HTS Assay for Allosteric Agonists of the Human D1 Dopamine Receptor: Primary Screen for Potentiators (AID 488982). Also: 0% is about no effect. The method, boiled down:
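Tetracycline-induced HEK293 T-REx cells force-coupled to calcium signalling were incubated overnight at 30 C and dye-loaded at room temperature. Calcium flux over 180 s after compound addition flagged agonists; a further 180 s read after EC20 dopamine flagged potentiators.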

Assay [19] can be described thus: Cytotoxicity counterscreen for NFkB agonists and antagonists (AID 624476). (The purpose of a counterscreen is to sort out artefacts and off-target activity.)
Assay [20] in a line: qHTS Assay for Identification of Small Molecule Agonists for NFkB Signaling Pathway. (AID 624478).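 Also: compounds tested together with TNF alpha at its EC50 of 10 pM; 0% is about no effect.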 The method, boiled down:
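Read-out: 460/530 nm emission at 405 nm excitation after 2 h LiveBLAzer loading; ME-180 NFkB-bla reporter cells exposed 5 h at 37 C to compounds with 10 pM TNF alpha final.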

Structures are written as SMILES. Results filed as inconclusive are left out. Calls of active or inactive are those of the source. Unless noted, calls follow the shape of the dose curve; as a rule, active = well fitted curve in the direction sought with a large enough effect; inconclusive = small, poorly fitted or top-dose-only effect, or another doubt; inactive = no such curve, though single readings can be large; an effect the other way counts as inactive or inconclusive.

Cytochrome P450 2C9 (Homo sapiens), sequence (P11712 whole entry, looked up): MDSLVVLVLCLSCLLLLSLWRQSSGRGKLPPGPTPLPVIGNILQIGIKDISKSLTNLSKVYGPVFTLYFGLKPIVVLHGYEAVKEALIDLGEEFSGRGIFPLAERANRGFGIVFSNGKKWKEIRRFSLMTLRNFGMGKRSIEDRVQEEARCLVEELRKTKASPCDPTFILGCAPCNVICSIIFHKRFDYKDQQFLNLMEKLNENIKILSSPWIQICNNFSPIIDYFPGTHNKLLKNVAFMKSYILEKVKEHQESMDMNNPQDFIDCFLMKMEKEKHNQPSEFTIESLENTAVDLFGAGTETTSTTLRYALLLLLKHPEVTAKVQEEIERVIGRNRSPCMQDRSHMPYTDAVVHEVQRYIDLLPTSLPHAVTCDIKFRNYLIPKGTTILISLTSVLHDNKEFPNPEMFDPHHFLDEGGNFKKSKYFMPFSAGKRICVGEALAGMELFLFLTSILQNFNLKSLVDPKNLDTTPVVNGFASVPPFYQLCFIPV
Nuclear receptor subfamily 1 group I member 2 (Homo sapiens), sequence (O75469 whole entry, looked up): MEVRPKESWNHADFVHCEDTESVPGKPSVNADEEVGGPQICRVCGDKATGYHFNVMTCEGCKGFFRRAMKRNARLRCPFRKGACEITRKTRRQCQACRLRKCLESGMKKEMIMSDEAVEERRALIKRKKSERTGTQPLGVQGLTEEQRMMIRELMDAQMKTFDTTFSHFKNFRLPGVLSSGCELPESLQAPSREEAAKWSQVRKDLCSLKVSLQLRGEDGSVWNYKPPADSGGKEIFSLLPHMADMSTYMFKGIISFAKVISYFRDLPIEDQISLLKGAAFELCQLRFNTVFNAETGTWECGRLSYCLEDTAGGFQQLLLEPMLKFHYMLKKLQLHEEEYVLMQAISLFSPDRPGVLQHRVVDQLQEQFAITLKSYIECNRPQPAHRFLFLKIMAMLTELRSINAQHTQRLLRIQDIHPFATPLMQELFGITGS
D(1A) dopamine receptor (Homo sapiens), sequence (P21728 whole entry, looked up): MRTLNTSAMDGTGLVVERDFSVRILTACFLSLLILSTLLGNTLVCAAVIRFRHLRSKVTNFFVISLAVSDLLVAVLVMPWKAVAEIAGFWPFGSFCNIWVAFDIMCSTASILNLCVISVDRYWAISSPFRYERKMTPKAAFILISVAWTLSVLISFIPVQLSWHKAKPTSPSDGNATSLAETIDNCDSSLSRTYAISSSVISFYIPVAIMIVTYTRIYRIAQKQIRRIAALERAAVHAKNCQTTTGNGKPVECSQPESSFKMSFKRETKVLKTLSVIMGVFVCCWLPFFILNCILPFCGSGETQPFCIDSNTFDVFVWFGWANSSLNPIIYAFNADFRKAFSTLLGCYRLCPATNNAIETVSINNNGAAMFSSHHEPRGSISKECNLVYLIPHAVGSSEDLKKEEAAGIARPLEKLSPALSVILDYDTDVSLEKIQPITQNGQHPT
Nuclear receptor subfamily 1 group I member 3 (Homo sapiens), sequence (Q14994 whole entry, looked up): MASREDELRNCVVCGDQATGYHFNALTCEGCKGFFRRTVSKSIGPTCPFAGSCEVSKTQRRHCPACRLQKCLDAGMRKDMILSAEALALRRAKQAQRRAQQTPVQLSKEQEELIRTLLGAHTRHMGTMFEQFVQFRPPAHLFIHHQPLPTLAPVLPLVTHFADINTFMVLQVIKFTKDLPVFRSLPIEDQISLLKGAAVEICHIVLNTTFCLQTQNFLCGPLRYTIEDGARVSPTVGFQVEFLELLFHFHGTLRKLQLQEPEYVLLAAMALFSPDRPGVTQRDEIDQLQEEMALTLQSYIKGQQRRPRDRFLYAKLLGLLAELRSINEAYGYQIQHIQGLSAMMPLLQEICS
Tyrosine-protein kinase Yes (Homo sapiens), sequence (P07947 whole entry, looked up): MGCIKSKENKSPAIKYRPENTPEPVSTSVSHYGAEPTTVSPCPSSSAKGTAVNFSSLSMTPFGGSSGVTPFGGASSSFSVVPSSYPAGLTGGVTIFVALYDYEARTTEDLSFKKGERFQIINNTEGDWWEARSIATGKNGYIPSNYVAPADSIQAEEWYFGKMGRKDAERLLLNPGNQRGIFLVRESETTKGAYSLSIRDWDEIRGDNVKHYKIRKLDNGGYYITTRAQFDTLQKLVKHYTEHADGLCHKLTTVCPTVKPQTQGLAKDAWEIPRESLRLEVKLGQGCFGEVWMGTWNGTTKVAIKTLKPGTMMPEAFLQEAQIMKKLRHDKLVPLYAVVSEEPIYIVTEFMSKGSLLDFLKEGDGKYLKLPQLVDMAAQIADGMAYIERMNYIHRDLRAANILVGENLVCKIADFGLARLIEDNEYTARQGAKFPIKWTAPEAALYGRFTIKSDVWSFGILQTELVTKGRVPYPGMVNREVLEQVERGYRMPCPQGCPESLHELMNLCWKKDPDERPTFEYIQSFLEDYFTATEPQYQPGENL
Cytochrome P450 2C19 (Homo sapiens), sequence (P33261 whole entry, looked up): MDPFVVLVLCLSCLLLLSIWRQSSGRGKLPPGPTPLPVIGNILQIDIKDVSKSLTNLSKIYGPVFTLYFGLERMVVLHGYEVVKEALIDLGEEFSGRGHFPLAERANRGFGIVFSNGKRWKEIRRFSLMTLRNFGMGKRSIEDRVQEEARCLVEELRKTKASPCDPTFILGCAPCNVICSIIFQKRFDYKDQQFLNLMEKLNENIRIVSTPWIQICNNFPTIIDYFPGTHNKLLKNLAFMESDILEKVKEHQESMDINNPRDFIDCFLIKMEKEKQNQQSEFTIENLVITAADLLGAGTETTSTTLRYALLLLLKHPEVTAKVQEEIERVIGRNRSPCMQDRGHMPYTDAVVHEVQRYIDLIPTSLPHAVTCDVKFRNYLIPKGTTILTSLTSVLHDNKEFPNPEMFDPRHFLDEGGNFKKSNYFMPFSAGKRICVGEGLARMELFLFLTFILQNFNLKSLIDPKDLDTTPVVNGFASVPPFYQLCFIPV
DNA dC->dU-editing enzyme APOBEC-3G (Homo sapiens), sequence (Q9HC16 whole entry, looked up): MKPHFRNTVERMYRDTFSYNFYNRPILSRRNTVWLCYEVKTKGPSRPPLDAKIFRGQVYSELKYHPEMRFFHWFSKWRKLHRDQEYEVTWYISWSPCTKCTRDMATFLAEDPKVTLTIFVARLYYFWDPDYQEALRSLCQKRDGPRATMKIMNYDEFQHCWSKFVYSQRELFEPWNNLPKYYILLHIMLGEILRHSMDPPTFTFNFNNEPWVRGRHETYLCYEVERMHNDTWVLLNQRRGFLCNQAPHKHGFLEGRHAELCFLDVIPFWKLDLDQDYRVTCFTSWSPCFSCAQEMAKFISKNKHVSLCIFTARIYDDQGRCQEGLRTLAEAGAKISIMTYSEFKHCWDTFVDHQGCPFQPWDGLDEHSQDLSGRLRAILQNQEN
ATP-dependent 6-phosphofructokinase (Trypanosoma brucei brucei), sequence (O15648 whole entry, looked up): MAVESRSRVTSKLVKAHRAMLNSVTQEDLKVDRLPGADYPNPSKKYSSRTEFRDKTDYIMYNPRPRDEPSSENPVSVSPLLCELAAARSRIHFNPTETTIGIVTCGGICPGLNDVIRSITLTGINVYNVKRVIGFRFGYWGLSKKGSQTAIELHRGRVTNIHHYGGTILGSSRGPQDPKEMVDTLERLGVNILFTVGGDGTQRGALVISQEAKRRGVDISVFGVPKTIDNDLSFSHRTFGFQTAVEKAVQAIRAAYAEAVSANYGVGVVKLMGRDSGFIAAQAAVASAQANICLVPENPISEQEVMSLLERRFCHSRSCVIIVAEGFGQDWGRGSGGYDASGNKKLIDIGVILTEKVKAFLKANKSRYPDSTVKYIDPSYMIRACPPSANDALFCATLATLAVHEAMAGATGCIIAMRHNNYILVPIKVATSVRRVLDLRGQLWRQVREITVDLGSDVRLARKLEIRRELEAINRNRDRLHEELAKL

For `COC(=O)[C@]12CCC(C)(C)C[C@H]1[C@H]1C(=O)C=C3[C@@]4(C)C=C(C#N)C(=O)C(C)(C)[C@@H]4CC[C@@]3(C)[C@]1(C)CC2`, the viability, percent of control in assay [1] was 1.52%. Moreover, the Potency in [2] was 0.662 µM (active); in [5], 5.01 µM (active). Moreover, the compound was called inactive in assay [3] and in [4].

`N#CC(O[C@@H]1O[C@H](CO[C@@H]2O[C@H](CO)[C@@H](O)[C@H](O)[C@H]2O)[C@@H](O)[C@H](O)[C@H]1O)c1ccccc1` (stereo not given in full): the Potency entry in assay [6], in assay [7], in assay [8], in assay [9] and in assay [11] was “inactive” in each case. Further, the outcome in [10] was inactive.

In the case of `CCCCCCC(C)(C)c1cc(O)c2c(c1)OC(C)(C)C1CC=C(CO)C[C@H]21` (stereo not given in full), the Potency in assay [12] is 10 µM (active).

In the case of `COc1cc(C=C(C#N)C#N)cc(O)c1O`, in assay [13], the Potency is 2.51 µM (active).

For `CC[C@@H](CO)NC(=O)[C@H]1C=C2c3cccc4c3c(cn4C)C[C@H]2N(C)C1`, the compound was classed as inactive in [14].

As to `CCCN(CCC)C(=O)Cc1c(-c2ccc(Cl)cc2)nc2c(Cl)cc(Cl)cn12`, the Potency result in assay [15] was “inactive”.

Regarding `CCCC[N+]1(C)C2CC(OC(=O)C(CO)c3ccccc3)CC1C1OC12` (stereo not given), the Potency entry in assay [16] and in assay [17] was “inactive” each time.

For the compound `CC12CCC3C(CCC4=C(O)C(=O)CCC43C)C1CCC2=O` (stereo not given), the outcome in assay [18], in [19] and in assay [20] was inactive.
